From PubChem BioAssay (NCI)
This is part of a sample that, as a whole, favours compounds with a hit. Of some 83,000 tested, about 20% had one in any assay.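 Single-concentration screen, 48 h exposure, 96-well plates. Endpoint: percent growth. Below 10 = active.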

How the values were obtained:
Experiment in all cases: NCI-60 one-dose screen, 48 h (100 = growth as untreated, 0 = no growth, -100 = all killed)
Settings in all cases: 10 µM
786-0 renal = tested on: 786-0 renal
MALME-3M melanoma = tested on: MALME-3M melanoma
MDA-MB-231 breast = tested on: MDA-MB-231 breast
SF-268 CNS = tested on: SF-268 CNS
SF-295 CNS = tested on: SF-295 CNS
UACC-257 melanoma = tested on: UACC-257 melanoma
SK-MEL-28 melanoma = tested on: SK-MEL-28 melanoma
EKVX NSCLC = tested on: EKVX NSCLC
UO-31 renal = tested on: UO-31 renal
TK-10 renal = tested on: TK-10 renal
ACHN renal = tested on: ACHN renal
CAKI-1 renal = tested on: CAKI-1 renal
A498 renal = tested on: A498 renal
OVCAR-8 ovarian = tested on: OVCAR-8 ovarian
OVCAR-5 ovarian = tested on: OVCAR-5 ovarian
OVCAR-3 ovarian = tested on: OVCAR-3 ovarian
HS 578T breast = tested on: HS 578T breast
BT-549 breast = tested on: BT-549 breast
MDA-MB-435 melanoma = tested on: MDA-MB-435 melanoma
SW-620 colon = tested on: SW-620 colon

Measured: growth

CC1(C)CC(=O)C2=C(C1)N(Cc1ccc(C(=O)O)cc1)C1=C(C(=O)CC(C)(C)C1)C2c1ccc(Cl)cc1
inactive: 786-0 renal 95.5% | MALME-3M melanoma 105% | MDA-MB-231 breast 106% | SF-268 CNS 106% | SF-295 CNS 99.4% | UACC-257 melanoma 101% | SK-MEL-28 melanoma 119% | EKVX NSCLC 97.5% | UO-31 renal 81.6% | TK-10 renal 92.2% | ACHN renal 116% | CAKI-1 renal 90.5% | A498 renal 95.8% | OVCAR-8 ovarian 105% | OVCAR-5 ovarian 106% | OVCAR-3 ovarian 112% | HS 578T breast 105% | BT-549 breast 93.5% | MDA-MB-435 melanoma 102% | SW-620 colon 101%

COc1ccc(C(=O)COc2ccc(NC(=O)Nc3ccccc3)cc2)cc1
inactive: 786-0 renal 94% | MALME-3M melanoma 85.3% | MDA-MB-231 breast 94.1% | SF-268 CNS 91.6% | SF-295 CNS 90.5% | UACC-257 melanoma 93.8% | SK-MEL-28 melanoma 102% | EKVX NSCLC 82.7% | UO-31 renal 80% | TK-10 renal 101% | ACHN renal 98% | CAKI-1 renal 72.7% | A498 renal 104% | OVCAR-8 ovarian 87.2% | OVCAR-5 ovarian 98.7% | OVCAR-3 ovarian 104% | HS 578T breast 97.3% | BT-549 breast 76.2% | MDA-MB-435 melanoma 89.4% | SW-620 colon 101%

COc1cccc(C(=O)CSc2nc(-c3ccc(OCc4ccccc4)c(OC)c3)c(C#N)c(=O)[nH]2)c1
inactive: 786-0 renal 85.7% | MALME-3M melanoma 98.3% | MDA-MB-231 breast 91.1% | SF-268 CNS 97.4% | SF-295 CNS 95.2% | UACC-257 melanoma 94% | SK-MEL-28 melanoma 96.5% | EKVX NSCLC 97.1% | UO-31 renal 82.8% | TK-10 renal 94.7% | ACHN renal 99.9% | CAKI-1 renal 90.8% | A498 renal 95.4% | OVCAR-8 ovarian 105% | OVCAR-5 ovarian 100% | OVCAR-3 ovarian 106% | HS 578T breast 90.8% | BT-549 breast 102% | MDA-MB-435 melanoma 95.7% | SW-620 colon 102%
